In the supplement of paper PMC6555819 one finds PBM binding z-score data, which are given here for 7 sequences.

Common to all, as to test: PBM binding z-score (relative to random genomic background probes); higher = stronger binding; sequences stand for … in GC…GCGATTGACAGCGTAGAATGAAGG
For assay [1], the system named is FXR:RXRa (NR concentration 270 nM, RXRa partner concentration 90 nM). An outline of the steps: (§1)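 On custom Agilent 4×180K arrays, double-stranded probes with 34-nt variable regions carried direct-repeat seeds, single-nucleotide variants, half-site ablations or random human genomic background. Ligand-free nuclear receptor dimers were applied for 1 h, and binding was read with antibodies against each partner (one per run). Binding z-scores come from regression-normalized fluorescence, with the random background probes as reference.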

For assay [2], the system named is LXRa:RXRa (NR concentration 270 nM, RXRa partner concentration 90 nM). An outline of the steps: as §1
Assay [3] concerns LXRa homodimer (NR concentration 270 nM). The method in brief:
as §1

The subject of assay [4] is LXRb:RXRa (NR concentration 270 nM, RXRa partner concentration 90 nM). The method in brief:
as §1

The subject of assay [5] is LXRb homodimer (NR concentration 270 nM). The method in brief:
as §1

The subject of assay [6] is PPARa:RXRa (NR concentration 270 nM, RXRa partner concentration 90 nM). The method in brief:
as §1

The test system of assay [7] is PPARg:RXRa (NR concentration 180 nM, RXRa partner concentration 90 nM). The method in brief: as §1
Assay [8] has as its system PPARg:RXRa 270nM:90nM, anti-RXR (NR concentration 270 nM, RXRa partner concentration 90 nM). An outline of the steps:
as §1

For assay [9], the system named is PPARg:RXRa 30nM:10nM, anti-RXR (NR concentration 30 nM, RXRa partner concentration 10 nM). The method in brief:
as §1

The subject of assay [10] is PPARg:RXRa 90nM:30nM, anti-RXR (NR concentration 90 nM, RXRa partner concentration 30 nM). The method in brief: as §1
Assay [11] relates to PPARg:RXRa DBDmut IVT, anti-RXR (DBD mutation: RXRa K156A/R161A, NR concentration 270 nM, RXRa partner concentration 90 nM). An outline of the steps:
as §1

Assay [12] relates to PPARg:RXRa IVT, anti-PPARg (NR concentration 270 nM, RXRa partner concentration 90 nM). An outline of the steps:
as §1

Assay [13] relates to PPARg DBDmut:RXRa IVT, anti-PPARg (DBD mutation: PPARg1 K132A/R137A, NR concentration 270 nM, RXRa partner concentration 90 nM). An outline of the steps:
as §1

Assay [14] concerns PPARg DBDmut IVT, anti-PPARg (DBD mutation: PPARg1 K132A/R137A, NR concentration 270 nM). The method in brief: as §1
Assay [15] deals with PPARg homodimer (NR concentration 180 nM). The method in brief: as §1
For assay [16], the system named is PXR:RXRa (NR concentration 270 nM, RXRa partner concentration 90 nM). The method in brief:
as §1

The test system of assay [17] is PXR homodimer (NR concentration 270 nM). The method in brief: as §1
Assay [18] concerns RARa:RXR (NR concentration 270 nM, RXRa partner concentration 90 nM). The method in brief:
as §1

For assay [19], the system named is RARa homodimer (NR concentration 270 nM). An outline of the steps: as §1
In assay [20] the test system is RARb:RXRa (NR concentration 270 nM, RXRa partner concentration 90 nM). An outline of the steps: as §1

Take GATACAGGGTCAAGGCCTGAGTACGCGTATTGAT: the PBM binding z-score in [1] was 6.17; in [2] it was 3.94; in assay [3], -0.32; in assay [4], 3.35; in assay [5] it was -0.67; in [6], 5.35. In addition, the PBM binding z-score in assay [7] was 5.34; in assay [8], 5.5; in assay [9] it was 2.3; in [10], 4.29; in [11] it was 2.78; in [12], 3.87. Moreover, the PBM binding z-score in assay [13] worked out at 0.27; in assay [14], 0.16; in assay [15] it was 1.74; in [16], 3.43; in assay [17], 0.0722; in [18], 3.99. For the same sequence, the PBM binding z-score in assay [19] is 0.47; in assay [20] it was 4.4.
Turning to AATACAGGGTCATCGTAGGCCAGACTACGCACAG, the PBM binding z-score in [1] came out at 7.17; in assay [2], 6.52; in assay [3] it was 2.16; in assay [4] it was 5.02; in [5], 1.46; in assay [6], 6.05. Further, the PBM binding z-score turned out to be 6.77 in assay [7]; 6.04 in assay [8]; 2.96 in assay [9]; 4.83 in assay [10]; 2.63 in assay [11]; 4.16 in [12]. The PBM binding z-score in [13] was 1.31; in assay [14], 1.03; in [15] it was 2.16; in assay [16], 4.73; in assay [17], 0.736; in assay [18] it was 4.7. The PBM binding z-score in assay [19] worked out at 0.914; in assay [20] it was 4.5.
On to GGAACGAGGGCAAGTTGATATCAGAGTTTGATGG, for which the PBM binding z-score is 0.903 in assay [1]; 0.358 in assay [2]; -0.105 in [3]; 0.453 in assay [4]; -0.362 in assay [5]; 1.73 in [6]. Also, the PBM binding z-score was 1.22 in assay [7]; 1 in [8]; 0.0363 in assay [9]; 0.552 in assay [10]; 3.98 in assay [11]; 2.65 in [12]. Further, the PBM binding z-score was 0.634 in assay [13]; 0.177 in assay [14]; 0.61 in assay [15]; 0.864 in assay [16]; 0.655 in [17]; 0.687 in assay [18]. In addition, the PBM binding z-score was -0.152 in assay [19] and 2.57 in [20].
With TCATATAGGTAACGGTGAAAGTCGAACGATATGA, the PBM binding z-score in [1] is 0.511; in assay [2], 0.386; in [3], -0.274; in assay [4], 0.302; in assay [5], -0.326; in assay [6], 1.52. The PBM binding z-score in assay [7] was 1.63; in assay [8] it was 2.54; in assay [9] it was 3.34; in assay [10], 2.78; in [11] it was 4.89; in assay [12], 4.04. In addition, the PBM binding z-score in assay [13] is 1.45; in assay [14], 1.23; in [15], -0.0318; in [16] it was 0.0146; in assay [17], -0.0521; in assay [18], 0.23. For the same sequence, the PBM binding z-score stood at 0.533 in assay [19] and 0.479 in assay [20].
For the sequence TTACCAAGGTGTGCTGAGGTCGTTGATCCAACTC, the PBM binding z-score in assay [1] was 0.714; in assay [2], 0.293; in [3] it was -0.284; in assay [4], 0.587; in [5], -0.354; in assay [6], 0.88. The PBM binding z-score in [7] was -0.381; in assay [8] it was 0.606; in assay [9], -0.307; in assay [10], 0.00377; in assay [11] it was -0.56; in assay [12], 0.137. Moreover, the PBM binding z-score in assay [13] was -0.549; in assay [14], -0.745; in assay [15], 0.0378; in assay [16], 2.18; in assay [17] it was 0.694; in assay [18], 1.18. For the same sequence, the figures for the PBM binding z-score in [19] and in assay [20] were -0.699 and 0.629, respectively.
Turning to CCTATTAGTTGACCATAAGGGAAACCGAAGCTCG, the PBM binding z-score in assay [1] is 0.0135; in [2], 0.118; in assay [3], 0.818; in assay [4], 0.349; in assay [5], 0.904; in assay [6], 0.126. The PBM binding z-score in assay [7] is 0.419; in assay [8], 0.639; in assay [9], 0.332; in assay [10], 0.381; in [11] it was 0.672; in assay [12] it was 0.217. The PBM binding z-score in assay [13] amounted to 0.925; in assay [14], 1.02; in [15] it was 2.22; in assay [16] it was 0.326; in [17], 0.761; in assay [18] it was 0.517. Further, the PBM binding z-score in assay [19] came out at 2.53; in assay [20] it was 0.497.
For ACTATTATTTGACTTAGGGCAACCGATACGACGC, the PBM binding z-score is 0.71 in assay [1]; 0.925 in assay [2]; 1.54 in [3]; 0.685 in assay [4]; 1.46 in assay [5]; 0.557 in assay [6]. The PBM binding z-score in [7] is 1.15; in assay [8], 0.779; in assay [9] it was 0.924; in [10], 0.948; in [11], 0.814; in assay [12] it was 0.633. Besides, the PBM binding z-score in [13] turned out to be 1.79; in [14], 2.46; in assay [15], 2.16; in assay [16], 0.502; in assay [17], 1.69; in [18], 0.728. In addition, the PBM binding z-score in assay [19] was determined as 3.4; in assay [20], 1.21.
